System: Vero E6 infected with SARS-CoV-2
Test: inhibition of SARS-CoV-2 cytopathic effect; higher = more antiviral protection, active = above 15
Conditions: 48 h

Measured: inhibition of SARS-CoV-2 cytopathic effect

CCC1(C)CC(=O)NC(=O)C1 [bemegride]
inactive: 1 nM -1.73% | 8.33 nM -2.18% | 100 nM -2.05% | 833.33 nM 1.29% | 10000 nM -2.8%

c1ccc(N2CCN(Cc3nc4ccccc4[nH]3)CC2)nc1
inactive: 1 nM 3.44% | 8.33 nM 2.21% | 100 nM -0.12% | 833.33 nM 0.36% | 10000 nM -0.76%

CCCCCCCCCCC(CO)CCCCCCCC (stereo not given) [2-octyldodecan-1-ol]
inactive: 1 nM 1.79% | 8.33 nM -0.7% | 100 nM 0.48% | 833.33 nM 0.76% | 10000 nM 0.34%

Nc1cccc2c(=O)[nH][nH]c(=O)c12 [monosodium-alpha-luminol]
inactive: 1 nM -0.8% | 8.33 nM 0.14% | 100 nM -1.27% | 833.33 nM -0.92% | 10000 nM 2.06%

COc1ccc2c(O[C@@H]3C[C@H]4C(=O)N[C@]5(C(=O)NS(=O)(=O)C6CC6)C[C@H]5/C=C\CCCCN(C)C(=O)[C@@H]4C3)cc(-c3nc(C(C)C)cs3)nc2c1C [simeprevir]
inactive: 1 nM -0.41% | 8.33 nM 3.7% | 100 nM 2.68% | 833.33 nM -2.31% | 10000 nM 2.37%

COc1ccccc1N1CCN(CCCCNC(=O)c2ccc3ccccc3c2)CC1
inactive: 1 nM -1.05% | 8.33 nM 0.24% | 100 nM 1.14% | 833.33 nM -0.36% | 10000 nM -6.44%

CC(C)(CO)Cc1cc(C(C)(C)C)c(O)c(C(C)(C)C)c1
inactive: 1 nM -1.21% | 8.33 nM -2.15% | 100 nM 1.59% | 833.33 nM 4.34% | 10000 nM -0.79%

CCc1ccc(OCc2ccccc2C(=O)Nc2ccc3nc(C)cc(N)c3c2)cc1
inactive: 1 nM 0.87% | 8.33 nM 3.61% | 100 nM 2.46% | 833.33 nM 1.94% | 10000 nM -28.4%

CC(=O)N(CC(O)CO)c1c(I)c(C(=O)NCCO)c(I)c(C(=O)NCC(O)CO)c1I (stereo not given) [ioxilan]
inactive: 1 nM 1.8% | 8.33 nM 0.19% | 100 nM -2.31% | 833.33 nM -1.98% | 10000 nM -0.58%

O=C(NCCN1CCCCC1)c1ccc(I)cc1 [N-[2-(piperidinylamino)ethyl]-4-iodobenzamide]
inactive: 1 nM 0.64% | 8.33 nM 2% | 100 nM -0.15% | 833.33 nM -2.57% | 10000 nM -1.77%

CCN(CC)C(=O)N[C@H]1C[C@@H]2c3cccc4[nH]cc(c34)C[C@H]2N(C)C1 [terguride]
inactive: 1 nM -0.35% | 8.33 nM -0.23% | 100 nM -0.57% | 833.33 nM -2.15% | 10000 nM -0.04%

Cc1nc2c(O)cccc2c(=O)[nH]1
inactive: 1 nM 2.07% | 8.33 nM 2.96% | 100 nM -2.15% | 833.33 nM 3.67% | 10000 nM 4.88%

CS(=O)(=O)c1ccc([C@@H](O)[C@@H](CO)NC(=O)C(Cl)Cl)cc1 [thiamphenicol]
inactive: 1 nM -1.6% | 8.33 nM -2.5% | 100 nM -3.22% | 833.33 nM -3.59% | 10000 nM -2.23%

CCOc1ccc(-c2nc(-c3cccc4c3CCC4NCCO)no2)cc1OCC (stereo not given)
inactive: 1 nM -0.52% | 8.33 nM 0.67% | 100 nM 1.13% | 833.33 nM 0.77% | 10000 nM 5.33%

C[C@H]1N=C(N(C)C)N=C(N)N1 [imeglimin]
inactive: 1 nM 1.51% | 8.33 nM 1.14% | 100 nM 0.07% | 833.33 nM 0.43% | 10000 nM -0.77%

CC(C)(C)NCC(O)c1cc(Cl)c(N)c(C(F)(F)F)c1 (stereo not given) [mabuterol]
inactive: 1 nM -0.03% | 8.33 nM -0.53% | 100 nM 3.86% | 833.33 nM -1.18% | 10000 nM -0.72%

CC(C)(C)/[N+]([O-])=C/c1ccc(S(=O)(=O)O)cc1S(=O)(=O)O
inactive: 1 nM -1.02% | 8.33 nM -0.15% | 100 nM -0.41% | 833.33 nM 0.47% | 10000 nM 0.8%

CN1[C@@H]2CC[C@H]1C[C@@H](OC(=O)[C@H](CO)c1ccccc1)C2 [hyoscyamine]
inactive: 1 nM 1.06% | 8.33 nM -0.12% | 100 nM 0.93% | 833.33 nM -0.12% | 10000 nM -0.51%

C=C[C@H]1CN2CC[C@H]1C[C@@H]2[C@@H](O)c1ccnc2ccc(OC)cc12 [quinidine]
inactive: 1 nM -8.54% | 8.33 nM -5.1% | 100 nM -8.19% | 833.33 nM -4.54% | 10000 nM -4.21%
